This is a sample that favours compounds with a hit; in the whole collection about 20% have one here.
HCMV antiviral = qHTS Assay for inhibitors of the human cytomegalovirus (HCMV) | activity change, negative = inhibition, % at 57.5 µM | HFF cells, HCMV-luciferase reporter, 72 h; stronger effect = lower value | hit rate 4.5% among 410,000; in the data active = activity change below about -60%; inconclusive = no clear call, values can overlap the other calls; inactive = above about -39%; note: % is set by controls: 0 for no effect and ±100 for the full control effect
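Luciferase read-out from HCMV-luciferase-infected HFFs (MOI 1 PFU/cell) 72 h post infection at 37C; compounds added after 16 h cell attachment; activity normalized between buffer-only basal and Salinomycin (10uM) inhibitor controls.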
CHX counter = Cycloheximide Counterscreen for Small Molecule Inhibitors of Shiga Toxin | hit rate 12% among 300,000 | cell reporter, cycloheximide protein synthesis inhibition counterscreen | max response, %; in the data active = max response mostly above about 13%, no sharp cut-off; inactive = mostly below about 14%; note: read at 38.3 µM for the half of the compounds with a filed dose; 0% is about no effect
Pf growth 96h = Primary qHTS for delayed death inhibitors of the malarial parasite plastid, 96 hour incubation. P. falciparum luciferase reporter growth, 96 h. AID 504834, 2011. Potency, µM (doses to about 28.7 µM), inactives show top-dose activity change, negative = inhibition, usual class: inhibitors. hit rate 6.9% among 320,000; note: potency is the fitted concentration of half-maximal effect; % is set by controls: 0 for no effect and ±100 for the full control effect
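Parasite growth measured via integrated firefly luciferase reporter in P. falciparum. Infected erythrocytes at 2% hematocrit, 0.05% parasitemia final were treated 96 hours at 37 C under 5% CO2, and luminescence was read.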
Pf growth 48h = Primary qHTS for delayed death inhibitors of the malarial parasite plastid, 48 hour incubation. P. falciparum luciferase growth in erythrocytes, 48 h. Potency, µM (doses to about 28.7 µM), inactives show at the highest dose activity change, negative = inhibition, hits mostly inhibitors. hit rate 5.9% among 310,000; note: potency is the fitted concentration of half-maximal effect; % is set by controls: 0 for no effect and ±100 for the full control effect
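Growth was read as firefly luciferase luminescence after a 48 h, 37 C, 5% CO2 exposure of compounds to reporter-bearing P. falciparum cultures (0.1% parasitemia, 2% hematocrit final) in Albumax-supplemented RPMI 1640.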
Shiga toxin inh = A qHTS for Small Molecule Inhibitors of Shiga Toxin; AID 2315, 2010; inhibition, % at 38.7 µM; hit rate 9.2% among 290,000; Vero cells, Shiga toxin protein synthesis inhibition reporter; in the data active = inhibition mostly above about 28%, no sharp cut-off; inactive = mostly below about 43%; note: 0% is about no effect
* = called active by the depositor; u = inconclusive; x = no result shown; + = active, no number; [ ] = remark or other dose. Unless noted, calls come from the whole dose curve; as a rule, active = well fitted inhibition curve with a large enough effect; inconclusive = small, poorly fitted or top-dose-only effect, or another doubt; inactive = no such curve, though single readings can be large or run the other way.

SMILES	HCMV antiviral	CHX counter	Pf growth 96h	Pf growth 48h	Shiga toxin inh
CC(=O)Nc1ccc(C2Sc3ccccc3NC3=C2C(=O)c2ccccc23)cc1 (stereo not given)	-29	x	x	x	x
CCOC(=O)c1ccc(NC(=O)c2nc(SCc3ccccc3F)ncc2Cl)cc1	22	x	x	x	x
Cc1ccc(NC(=O)C2Cc3ccccc3C(=O)O2)cc1 (stereo not given)	-6	36*	122%	171%	87*
O=C(CN1c2ccc(Br)cc2-c2ccccc2S1(=O)=O)N1CCCCC1	51	x	x	x	x
Cc1ccc2[nH]c3nc(N/N=C/c4cccc(O)c4)nnc3c2c1	27	-2	u	111%	-2
Cc1cc2c(s1)c1c(C)nn(Cc3ccccc3F)c(=O)c1n2C	x	x	8%	u	x
COc1ccccc1CCC(=O)Nc1ccc(S(=O)(=O)Nc2ncccn2)cc1	3	x	x	x	x
Clc1ccc(-c2nc3nc4ccccc4nc3n2Cc2ccco2)cc1	129	52*	u	-1%	82*
CCOC(=O)CNC(=O)CNC(=O)c1ccc(OC(C)C)cc1	-15	24*	37%	35%	37
COc1ccc(N2CCCn3c2nc2c3c(=O)n(Cc3ccc(C)cc3)c(=O)n2C)c(OC)c1	-13	11	0%	9.3µM*	4
CN(O)/C=c1/ccc2c(n1)C(=O)C=CC=2	36	-4	12µM*	8.3µM*	5
O=C(NCCOc1ccc(Cl)cc1)C1CC(=O)N(c2ccc3c(c2)OCCO3)C1 (stereo not given)	-11	x	u	-28%	x
CC(C)CCNC(=O)C(=O)NC1CCCC1	-8	11*	18%	88%	37*
O=C(NCc1nnc(SCC(=O)N2CCCc3ccccc32)o1)c1c(F)cccc1Cl	-32	2	0%	-1%	-22
CC(C)CCN1CC(O)=C(c2nc3ccccc3[nH]2)C1=N	-12	17*	x	17%	35
CC(=O)OCC(=O)Nc1ccccc1OC(F)F	31	-3	23%	13%	22
COC(=O)c1ccc(-n2cc(-c3ccc(OC)cc3)[nH]c2=S)cc1	-15	7	u	u	51
CCC(=O)Nc1sc2c(c1C(=O)N(C)C)CCCCC2	-27	-4	7%	-26%	-4
COc1cc(OC)cc(OCC(O)Cn2cnc(-c3ccccc3)c2)c1 (stereo not given)	-13	1	1%	13µM*	-8
Cc1nc2ccc(NC(=O)c3cccc(S(=O)(=O)N4CC(C)OC(C)C4)c3)cc2s1 (stereo not given)	0	-1	8.3µM*	x	-9
COc1ccc(C(=O)C2CCCN(C(=O)CCc3ccccn3)C2)c(C)c1 (stereo not given)	-12	8	-31%	-1%	-15
Cc1noc(C)c1CSCC(=O)N1CCN(c2ccc([N+](=O)[O-])cc2)CC1	u	-5	12µM*	x	-7
Cc1cccc(C(=O)Nc2ccc(C(=O)N/N=C/c3cccnc3)cc2)c1	-4	-5	-10%	u	20
CN(Cc1ccccc1)C(=O)CN1C(=O)COc2ccc(S(=O)(=O)N3CCCC3)cc21	-8	9	u	u	-2
Cc1ccc(S(=O)(=O)N(CC(=O)N2CCC(C)CC2)Cc2ccccc2F)cc1	-63*	10	x	u	-15
SMILES	HCMV antiviral	CHX counter	Pf growth 96h	Pf growth 48h	Shiga toxin inh
CC1CCCCC1NC(=S)Nc1ccc(Cl)cc1Cl (stereo not given)	-20	12	0%	u	31*
COc1ccc(C)cc1S(=O)(=O)N1CCN(c2ccccc2)CC1	45	1	2%	-18%	x
c1csc(C2=Nn3c(nnc3-c3ccncc3)SC2)c1	-81*	-6	-11%	53%	-5
COc1ccc2cc(CCNC(=O)c3ccc4c(c3)OCO4)c(=O)[nH]c2c1	5	-1	10µM*	u	-3
Cc1ccc(N(CC(O)CN2CCCCC2)S(=O)(=O)c2ccccc2[N+](=O)[O-])cc1 (stereo not given)	u	-3	-1%	-4%	-6
S=C(Nc1ccc2[nH]ccc2c1)NC1CCCCC1	-6	37*	98%	109%	65*
CN1CCN(Cc2nc(N)nc(Nc3ccc4c(c3)OCCO4)n2)CC1	106	30*	15%	51%	60*
Cc1ccc(N(CN2CCCC2=O)C(=O)c2ccc(C)c(C)c2)cc1	-31	17*	u	3%	23
O=C1CCC[C@H]2C[C@@H](O)CC[C@]23CCCN13	15	x	x	x	x
O=C(CSc1nnc(-c2ccc(Br)o2)n1Cc1ccccc1)c1ccccc1F	-17	-1	u	9.3µM*	-12
CCCCCCCCC1CC(C(=O)Nc2ccccc2)C(=O)O1 (stereo not given)	-2	x	x	x	x
COc1ccc(-c2cc(C(=O)N3CCCC3)c3ccccc3n2)cc1OC	50	19	-20%	u	-6
CC(C)(C)C(=O)Nc1nc(-c2ccc3c(c2)OCO3)cs1	114	24*	20%	x	51*
CCc1ccccc1NS(=O)(=O)c1ccc2[nH]cc(C(=O)NC3CCCC3)c(=O)c2c1	24	-3	-2%	13µM*	-13
Cc1nc(C(C)N(C)Cc2nc(Cc3ccccc3F)no2)c(C)s1 (stereo not given)	0	7	-29%	u	61
O=c1c2c3c(sc2n(Cc2ccccc2F)c(=O)n1-c1ccc(Cl)cc1)CCCC3	8	x	x	x	x
CCc1c(C(=O)OCc2ccccc2)[nH]c(C)c1C	8	43*	85%	116%	67*
O=C1C2C3C=CC(CC3)C2C(=O)N1/N=C/c1ccc(O)c(O)c1 (stereo not given)	17	10	255%	-4%	-8
COc1ccccc1C1CCN(C(=O)c2ccc(Cl)cc2)CC1	13	16	-10%	u	-1
Cc1ccccc1OCc1nnc(SCC(=O)Nc2ccc3nc(SCC(=O)Nc4ccccc4)sc3c2)n1C	-20	11	10µM*	13µM*	23
Cc1c(Cc2ccc3c(c2)OCO3)sc(NC(=O)c2ccc3ccccc3c2)c1C(N)=O	25	-1	22%	13%	-13
Cc1ccc(/C=C2/C(=O)N(c3ccccc3)C(=S)N2C)o1	-26	-4	-8%	17%	-9
COc1ccc(-c2cc(C(=O)N3CCC3)c3ccccc3n2)cc1OC	6	x	-27%	u	x
COc1ccc(Cn2c(CCC(=O)Nc3ccccc3)nc3cccnc32)cc1	-12	-3	u	-14%	-19
COc1ccc2c(CC(=O)Nc3ccccc3N3CCOCC3)coc2c1	-39	-2	u	u	47
CC(C)(C)S(=O)N1Cc2cc(CO)cc(CCO)c2[C@H]1CCO (stereo not given in full)	-11	x	x	x	x
CCO[C@H]1OC(C(=O)N2CCN(Cc3ccccc3)CC2)=C[C@@H](c2ccc(C(F)(F)F)cc2)[C@@H]1CCCO	-86*	1	1.5µM*	u	-2
Cc1cnnn1-c1cccc([N+](=O)[O-])c1	-37	-4	11%	-4%	27
CCN(CC)S(=O)(=O)c1cc(NC(=S)NC(=O)C2CCCC2)ccc1C	-72*	x	x	x	x

Bioassay records deposited in PubChem by National Center for Advancing Translational Sciences (NCATS).
